The results in this text go back to PubChem BioAssay (Tox21).

Results filed as inconclusive are left out. Activity calls are given as the source filed them. Unless noted, the call rests on the fitted dose curve; in most records, active means well fitted curve in the direction sought with a large enough effect in the repeat runs; inconclusive means weak or mixed curves; inactive means no such curve, though single readings can be large; an effect the other way counts as inactive or inconclusive.

Experiment [1] can be described thus: qHTS assay to identify small molecule antagonists of the estrogen receptor alpha (ER-alpha) signaling pathway using the BG1 cell line in the presence of 0.1 nM 17-beta-estradiol - cell viability counter screen (AID 1259241). Further: nearly all actives have a fitted effect of over 40% in size. Further: potency means the concentration at half of the fitted maximal effect. The essentials: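 Viability in VM7Luc4E2 cells after 22 hr compound exposure under 0.1 nM 17beta-estradiol stimulation, by CellTiter-Fluor.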

Experiment [2] in a line: qHTS assay to identify small molecule antagonists of the androgen receptor (AR) signaling pathway using the MDA cell line in the presence of 0.5 nM R1881 - cell viability counter screen (AID 1259242). Further: nearly all actives have a fitted effect of over 45% in size. Further: potency means the concentration at half of the fitted maximal effect. The essentials:
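Viability of MDA-kb2 cells was multiplexed with the luciferase AR readout; after 16 hr with compounds and R1881 at 0.5 nM final, CellTiter-Fluor fluorescence was recorded.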

Experiment [3] concerns the target Androgen receptor (Homo sapiens) (UniProt P10275). The experiment can be described thus: qHTS assay to identify small molecule antagonists of the androgen receptor (AR) signaling pathway using the MDA cell line in the presence of 0.5 nM R1881 (AID 1259243). Further: nearly all actives have a fitted effect of over 50% in size. Further: potency means the concentration at half of the fitted maximal effect. The method, boiled down: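 Reporter cells cultured without CO2 receive test chemicals, then 0.5 nM R1881 final; after 16 hr at 37C, ONE-Glo is added and light output recorded.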
(In general: qHTS replaces the single test concentration by a dilution series.)

The target in experiment [4] is Estrogen receptor (Homo sapiens) (UniProt P03372). The experiment can be described thus: qHTS assay to identify small molecule antagonists of the estrogen receptor alpha (ER-alpha) signaling pathway using the BG1 cell line in the presence of 0.1 nM 17-beta-estradiol (AID 1259244). Further: nearly all actives have a fitted effect of over 50% in size. Further: potency means the concentration at half of the fitted maximal effect. The method, boiled down:
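Estradiol at 0.1 nM (final) stimulates the endogenous ER-alpha of VM7Luc4E2 cells carrying an ERE-driven luciferase; compounds are co-incubated 22 h at 37C and luciferase output quantified by luminescence.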

A short description of experiment [5]: qHTS assay to identify small molecule HDAC inhibitors (AID 1259364). Further: potency means the concentration at half of the fitted maximal effect.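 Further: wild-type HCT-116 cells with endogenous class I/II HDAC activity; nearly all actives have a fitted effect of over 45% in size.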 The method, boiled down: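 Read-out: luminescence of HDAC-Glo I/II reagent, 30 min RT, reflecting class I/II deacetylase activity in whole HCT-116 cells pre-exposed 2 h to DMSO-dissolved compounds.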
Experiment [6] can be described thus: qHTS assay to identify small molecule HDAC inhibitors - cell viability counter screen (AID 1259365). Further: nearly all actives have a fitted effect of over 50% in size. Further: potency means the concentration at half of the fitted maximal effect. The method, boiled down:
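Cytotoxicity was gauged in wild-type HCT-116 cells after a brief 2hr treatment with DMSO-dissolved compounds at 37C and 5% CO2, using CellTiter-Glo luminescence developed for 30min at room temperature.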

Experiment [7] can be described thus: qHTS assay to identify small molecule agonists of the sonic hedgehog signaling (Shh) pathway - cell viability counter screen (AID 1259366). Further: nearly all actives have a fitted effect of over 50% in size. Further: potency means the concentration at half of the fitted maximal effect. The method, boiled down: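 Stable Gli1-Luc NIH/3T3 clone, 2,000 cells/well. Compound exposure 24hr at 37C. Read-out: CellTiter-Fluor fluorescence.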
A short description of experiment [8]: qHTS assay to identify small molecule antagonists of the sonic hedgehog signaling (Shh) pathway - cell viability counter screen (AID 1259367). Further: nearly all actives have a fitted effect of over 55% in size. Further: potency means the concentration at half of the fitted maximal effect. The method, boiled down: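 Seed 3T3 Gli1-Luc cells at 2,000 per well; incubate 4 hr; add compound in DMSO, then conditioned medium; incubate at 37C with 5% CO2; add CellTiter-Fluor after 23 hr; read fluorescence 1 hr later.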

A short description of experiment [9]: qHTS assay to identify small molecule agonists of the sonic hedgehog signaling (Shh) pathway (AID 1259368; calls by dose curve;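 further: NIH/3T3-derived 3T3Gli1-Luc cells carrying a stable Gli1-driven firefly luciferase reporter; series mostly up to about 92 µM; nearly all actives have a fitted effect of over 15% in size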). The method, boiled down:
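A Gli1 transcriptional response element controlled firefly luciferase in 3T3Gli1-Luc cells. Compounds and a positive control were added 4 hr after plating, and cells were incubated a further 24 hr at 37 C before luminescence detection.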

A short description of experiment [10]: qHTS assay to identify small molecule phospholipidosis (PLD) inducers (AID 1259344; active means well fitted curve in the direction sought with a large enough effect; an effect the other way counts as inactive or inconclusive). The essentials: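 Quantitative HTS in HepG2: compound plus LipidTOX Red dye for 24 h, paraformaldehyde fixation with Hoechst 33342, widefield high-content imaging; amiodarone as positive and DMSO as negative control.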

Chain of Estrogen receptor (Homo sapiens) (P03372 whole entry, looked up): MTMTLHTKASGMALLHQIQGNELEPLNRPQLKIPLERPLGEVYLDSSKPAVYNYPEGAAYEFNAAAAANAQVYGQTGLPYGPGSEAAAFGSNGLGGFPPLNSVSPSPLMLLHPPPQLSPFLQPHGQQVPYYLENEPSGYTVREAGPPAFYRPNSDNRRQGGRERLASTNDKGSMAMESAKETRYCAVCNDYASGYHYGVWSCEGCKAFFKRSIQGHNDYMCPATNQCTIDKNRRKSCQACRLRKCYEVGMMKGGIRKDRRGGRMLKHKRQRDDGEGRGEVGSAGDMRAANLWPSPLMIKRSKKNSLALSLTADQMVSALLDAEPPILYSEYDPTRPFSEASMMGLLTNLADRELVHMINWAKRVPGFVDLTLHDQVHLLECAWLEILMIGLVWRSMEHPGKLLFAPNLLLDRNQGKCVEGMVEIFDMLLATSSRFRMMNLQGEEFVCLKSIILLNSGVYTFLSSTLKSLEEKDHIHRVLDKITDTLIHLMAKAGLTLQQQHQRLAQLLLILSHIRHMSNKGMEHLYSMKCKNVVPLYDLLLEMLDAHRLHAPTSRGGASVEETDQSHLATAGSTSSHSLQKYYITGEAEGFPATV
Chain of Androgen receptor (Homo sapiens) (P10275 whole entry, looked up): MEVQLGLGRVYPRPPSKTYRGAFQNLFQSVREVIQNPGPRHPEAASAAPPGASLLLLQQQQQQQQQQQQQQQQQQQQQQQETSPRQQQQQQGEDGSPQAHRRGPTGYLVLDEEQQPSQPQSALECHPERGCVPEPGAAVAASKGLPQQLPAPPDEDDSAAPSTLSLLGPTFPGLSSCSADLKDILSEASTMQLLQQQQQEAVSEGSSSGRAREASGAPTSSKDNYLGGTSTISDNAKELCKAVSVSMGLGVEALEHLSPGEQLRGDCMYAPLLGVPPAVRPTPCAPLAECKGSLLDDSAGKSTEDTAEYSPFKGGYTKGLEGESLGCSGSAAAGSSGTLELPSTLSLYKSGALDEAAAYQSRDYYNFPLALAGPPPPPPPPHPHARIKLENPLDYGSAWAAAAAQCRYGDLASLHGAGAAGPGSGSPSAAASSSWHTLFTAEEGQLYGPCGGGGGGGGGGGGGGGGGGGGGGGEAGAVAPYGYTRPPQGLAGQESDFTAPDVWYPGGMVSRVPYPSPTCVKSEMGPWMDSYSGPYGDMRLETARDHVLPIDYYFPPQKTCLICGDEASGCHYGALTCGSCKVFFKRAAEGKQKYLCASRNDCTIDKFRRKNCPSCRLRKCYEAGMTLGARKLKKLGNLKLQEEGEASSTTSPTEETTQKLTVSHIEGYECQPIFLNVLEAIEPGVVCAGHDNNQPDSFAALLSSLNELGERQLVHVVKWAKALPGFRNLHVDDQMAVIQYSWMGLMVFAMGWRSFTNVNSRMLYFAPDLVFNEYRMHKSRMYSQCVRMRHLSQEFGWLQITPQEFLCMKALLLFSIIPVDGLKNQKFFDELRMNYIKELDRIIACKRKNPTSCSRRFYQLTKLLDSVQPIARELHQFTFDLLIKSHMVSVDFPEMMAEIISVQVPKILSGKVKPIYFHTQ

As for `COS(=O)(=O)c1ccc(C)cc1`, the Potency entry in [1], in [2], in experiment [3], in experiment [4], in [5] and in experiment [6] was “inactive” throughout. In addition, the Potency entry in experiment [7], in experiment [8] and in [9] was “inactive” throughout.
`N#Cc1ccc(O)cc1`: the Potency entry in [1], in experiment [2], in [3], in experiment [4], in experiment [5] and in experiment [6] was “inactive” in each case. Also, the Potency entry in experiment [7], in experiment [8] and in experiment [9] was “inactive” in each case.
With `Nc1ccccc1C(=O)Oc1ccc2ccccc2c1`, the Potency result in experiment [1], in [2], in experiment [3], in [4], in experiment [6] and in experiment [7] was “inactive” each time. Moreover, the Potency result in experiment [8] and in [9] was “inactive” in each case. For the same compound, the Potency in experiment [5] was 8.63 µM (active).
Regarding `CC1(C)CN=C(NN=C(/C=C/c2ccc(C(F)(F)F)cc2)/C=C/c2ccc(C(F)(F)F)cc2)NC1`, the Potency in experiment [1] was 61.1 µM (active); in experiment [2], 24.3 µM (active); in experiment [3] it was 17.2 µM (active); in experiment [4], 48.6 µM (active); in experiment [7] it was 19.3 µM (active); in [8] it was 17.2 µM (active). Also, the Potency entry in experiment [5], in [6] and in [9] was “inactive” throughout.
As for `CC(C)CBr`, the Potency entry in experiment [1], in experiment [2], in [3], in experiment [4], in experiment [5] and in [6] was “inactive” each time. For the same compound, the Potency result in experiment [7], in experiment [8] and in [9] was “inactive” throughout.
For `CC(=O)O[C@H]1CC[C@@]2(C)C(=CC[C@@H]3[C@@H]2CC[C@]2(C)C(=O)CC[C@@H]32)C1`, the Potency entry in experiment [1], in experiment [2], in experiment [4], in experiment [10], in [5] and in experiment [6] was “inactive” each time. Also, the Potency result in [7], in [8] and in [9] was “inactive” in each case. Also, the Potency in experiment [3] was 5.45 µM (active).
On to `Cc1ccc(CCl)cc1`, for which the Potency entry in experiment [1], in experiment [2], in experiment [3], in [4], in experiment [5] and in experiment [6] was “inactive” throughout. In addition, the Potency result in [7], in experiment [8] and in [9] was “inactive” each time.
`O=[N+]([O-])c1cc(Cl)ccc1Cl`: the Potency result in experiment [1], in experiment [2], in [3], in experiment [4], in experiment [5] and in experiment [6] was “inactive” throughout. The Potency entry in [7] and in experiment [8] was “inactive” throughout.
With `C[C@@H]1CC[C@@]2(OC1)O[C@H]1[C@@H](O)[C@H]3[C@@H]4CC[C@H]5C[C@@H](O[C@@H]6O[C@H](CO)[C@H](O[C@@H]7O[C@H](CO)[C@@H](O)[C@H](O[C@@H]8OC[C@@H](O)[C@H](O)[C@H]8O)[C@H]7O[C@@H]7O[C@H](CO)[C@@H](O)[C@H](O[C@@H]8O[C@H](CO)[C@@H](O)[C@H](O)[C@H]8O)[C@H]7O)[C@H](O)[C@H]6O)[C@H](O)C[C@]5(C)[C@H]4CC[C@]3(C)[C@H]1[C@@H]2C`, the Potency in [1] was 29 µM (active); in experiment [2] it was 23 µM (active); in [3], 14.5 µM (active); in [4], 57.8 µM (active); in [6] it was 29 µM (active); in experiment [7], 32.5 µM (active). Moreover, the Potency in experiment [8] is 32.5 µM (active). Moreover, the Potency entry in experiment [5] and in experiment [9] was “inactive” in each case.
Turning to `CCc1ccccc1C`, the Potency result in [1], in [2], in [3], in experiment [4], in [5] and in [6] was “inactive” each time. The Potency entry in experiment [7], in [8] and in experiment [9] was “inactive” in each case.
With `CCSC(C)CC1CC(=O)C(/C(CC)=N/OC/C=C/Cl)=C(O)C1` (centres undefined), the Potency result in experiment [1], in experiment [2], in [3], in experiment [4], in [5] and in [6] was “inactive” each time. Moreover, the Potency result in [7], in experiment [8] and in experiment [9] was “inactive” in each case.
On to `O=C(Cl)c1ccc(Cl)cc1`, for which the Potency entry in [1], in experiment [2], in [3], in experiment [4], in [5] and in [6] was “inactive” in each case. Besides, the Potency entry in experiment [7] and in [8] was “inactive” each time.
Consider `O=C(NC(=O)c1c(F)cccc1F)Nc1cc(Cl)c(OC(F)(F)C(F)F)c(Cl)c1`, for which the Potency entry in [1], in experiment [2], in [3], in experiment [4], in experiment [5] and in experiment [6] was “inactive” each time. The Potency result in experiment [7], in [8] and in experiment [9] was “inactive” throughout.
Take `CCCCOCN(C(=O)CCl)c1c(CC)cccc1CC`: the Potency result in [1], in experiment [2], in experiment [4], in experiment [5], in experiment [6] and in experiment [9] was “inactive” throughout. Moreover, the Potency in experiment [3] was 30.6 µM (active); in [8], 61.1 µM (active).
For `N#CC(Cl)Cl`, the Potency result in [1], in experiment [2], in experiment [3], in [5], in experiment [6] and in experiment [7] was “inactive” each time. Besides, the Potency result in experiment [8] and in experiment [9] was “inactive” throughout.
For `BrCC(Br)c1ccccc1` (centres undefined), the Potency entry in experiment [1], in experiment [2], in experiment [3], in experiment [5], in [6] and in experiment [7] was “inactive” throughout. The Potency entry in experiment [8] and in experiment [9] was “inactive” each time.
For `CC(C)(C)OO`, the Potency result in experiment [1], in experiment [2], in [3], in [5], in experiment [6] and in [7] was “inactive” throughout. Moreover, the Potency entry in [8] and in experiment [9] was “inactive” in each case.
`CCOC(=O)C1(c2ccccc2)CCN(CCC(C#N)(c2ccccc2)c2ccccc2)CC1`: the Potency result in experiment [1], in experiment [2], in experiment [10], in experiment [5], in [6] and in [7] was “inactive” each time. Further, the Potency entry in experiment [8] and in experiment [9] was “inactive” throughout. Also, in experiment [3], the Potency is 29.8 µM (active).
Regarding `COP(=S)(OC)Oc1cc(Cl)c(Br)cc1Cl`, the Potency result in experiment [1], in experiment [2], in [5], in experiment [6], in [7] and in [8] was “inactive” throughout. Besides, the Potency in experiment [3] was 54.5 µM (active).
In the case of `FC(Cl)(Cl)Cl`, the Potency result in [1], in experiment [2], in experiment [3], in experiment [5], in experiment [6] and in [7] was “inactive” in each case. Besides, the Potency result in [8] and in [9] was “inactive” each time.
Regarding `CCC(C)c1cc(C(C)(C)C)cc(-n2nc3ccccc3n2)c1O` (centres undefined), the Potency result in experiment [1], in experiment [2], in [3], in experiment [5], in experiment [6] and in [7] was “inactive” in each case. Moreover, in [8], the Potency result was “inactive”.
Regarding `CC(C)(C)C(O)C(Oc1ccc(-c2ccccc2)cc1)n1cncn1` (centres undefined), the Potency entry in [1], in [2], in experiment [5] and in experiment [6] was “inactive” in each case. In addition, the Potency in [3] is 30.6 µM (active); in experiment [7], 30.6 µM (active); in experiment [8] it was 24.3 µM (active).
Turning to `CCN(CC)c1c([N+](=O)[O-])cc(C(F)(F)F)c(N)c1[N+](=O)[O-]`, the Potency result in experiment [1], in experiment [2], in [5], in experiment [6], in experiment [7] and in experiment [8] was “inactive” each time. Besides, the Potency entry in experiment [9] is “inactive”. The Potency in experiment [3] was 27.3 µM (active).
